Screen size: about 320,000 compounds; about 8,000 (2.5%) were called active. Rule as the data show it: active = activation above about 47%; inactive = the rest. The list comes from a sample in which actives are over-represented; it also holds similar structures and randomly drawn compounds.
Biological target: Aryl hydrocarbon receptor (Homo sapiens) (UniProt P35869)
Assay: AHR activators, primary screen, cell-based, luminescence, luciferase reporter, human (AID 2796);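 also: 0% = vehicle wells and 100% = reference agonist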
Conditions: AHR-responsive luciferase reporter cells, at 5 µM, stronger effect = higher value

Sequence of Aryl hydrocarbon receptor (Homo sapiens) (P35869 whole entry, looked up): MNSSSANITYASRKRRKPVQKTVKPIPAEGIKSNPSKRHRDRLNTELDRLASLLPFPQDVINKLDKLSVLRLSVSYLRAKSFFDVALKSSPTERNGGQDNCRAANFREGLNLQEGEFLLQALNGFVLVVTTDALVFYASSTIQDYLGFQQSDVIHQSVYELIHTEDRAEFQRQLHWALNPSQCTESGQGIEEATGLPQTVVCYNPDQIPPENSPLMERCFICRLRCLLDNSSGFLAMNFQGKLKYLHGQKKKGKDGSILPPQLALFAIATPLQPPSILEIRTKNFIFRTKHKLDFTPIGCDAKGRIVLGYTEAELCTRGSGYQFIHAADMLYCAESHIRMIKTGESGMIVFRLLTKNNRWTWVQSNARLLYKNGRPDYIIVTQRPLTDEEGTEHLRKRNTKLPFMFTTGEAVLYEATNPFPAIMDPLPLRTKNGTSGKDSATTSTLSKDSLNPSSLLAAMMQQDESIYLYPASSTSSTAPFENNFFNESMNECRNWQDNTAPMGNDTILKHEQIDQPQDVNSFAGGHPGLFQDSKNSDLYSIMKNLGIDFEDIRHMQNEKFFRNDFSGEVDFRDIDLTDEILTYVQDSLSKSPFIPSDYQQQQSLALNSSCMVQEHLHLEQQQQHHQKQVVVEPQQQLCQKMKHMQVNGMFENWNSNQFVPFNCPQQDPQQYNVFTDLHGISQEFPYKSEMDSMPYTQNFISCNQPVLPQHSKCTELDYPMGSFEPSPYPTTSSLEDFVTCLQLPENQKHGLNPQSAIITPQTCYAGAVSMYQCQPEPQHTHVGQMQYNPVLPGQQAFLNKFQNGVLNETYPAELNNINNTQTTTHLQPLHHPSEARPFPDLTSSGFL

activation, inactive:
CCc1cccc(C)c1NS(=O)(=O)c1cc(Br)cnc1N 3.17%, CCCCC/C=C/C1=CC(=O)C[C@H](c2ccc(Cl)cc2)C1 0.78%, CC(C)CNC(=O)COC(=O)c1ccccc1OCC(=O)Nc1ccc(Br)cc1 -3.8%, Cc1ccc(-n2nc(C)c(/C=N/NC(=O)c3cccs3)c2Cl)cc1 11.5%, O=C(c1ccc2c(c1)OCO2)N1CCOCC1 0.36%, CCOC(=O)c1cccc(NC(=O)c2ccc(F)cc2F)c1 5.88%, O=C(NCCc1ccc(Cl)cc1Cl)c1cc([N+](=O)[O-])c[nH]c1=O 6.38%, COc1ccccc1C1=CC(=O)CCC1 0.36%, O=C1C=C(c2ccc(Cl)cc2)C(=O)N1Nc1ccccc1 -0.76%, O=S(=O)(O)c1nc2ccccc2n1Cc1ccc(Cl)cc1Cl 3.2%, Cc1cc(C)n(CC(O)COc2ccc(C(C)(C)C)cc2)n1 (stereo unspecified) 1.06%, COc1cc2ccccc2cc1C(=O)Nc1ccncc1 5.1%, O=C(CCc1c[nH]c2ccccc12)NCCOc1ccccc1 2.6%, CC(C)NC(=O)COCc1cc(-c2ccc3c(c2)OCO3)on1 14.2%, Cn1ccc(=Nc2ccc(NC(=O)c3ccc(N=c4ccn(C)c5ccc([N+](=O)[O-])cc45)cc3)cc2)cc1 2.76%, COc1ccc(C(C(=O)NCc2ccccc2)N(Cc2cccs2)C(=O)c2cnccn2)cc1 (stereo unspecified) -1.35%, O=C(NNc1cc(Cl)cc(Cl)c1)c1c(F)cccc1Cl 10.2%, CC(=O)NCC(=O)N(C)C(C(=O)Nc1ccc2c(c1)OCCO2)c1ccccc1 (stereo unspecified) 15%, Cc1occc1C(=O)Nc1cccc(S(=O)(=O)N2CCOCC2)c1 3.12%, Cn1nnnc1SCC(=O)Nc1sccc1C(N)=O -1.01%, O=C(COC(=O)COc1ccccc1F)Nc1cccc(S(=O)(=O)N2CCCCC2)c1 0.3%, CCc1nn(CC(=O)N2CCN(c3cc(C)ccc3C)CC2)c(=O)c2cc3occc3n12 4.48%, O=C(CSc1nc2ccccc2[nH]1)Nc1nc(-c2ccccc2)c(-c2ccccc2)o1 5.78%, CC1(C)C2CCC13CS(=O)(=O)NC3C2 (stereo unspecified) 1.31%, O=C(CC1C(=O)NCCN1Cc1ccc(-c2ccccc2)cc1)NCc1ccncc1 (stereo unspecified) 0.69%, O=C(Nc1cccnc1Cl)c1cc(-c2ccccc2O)on1 5.22%, Fc1ccc(-c2nnc(CSc3nnc(-c4ccc5c(c4)OCO5)o3)o2)cc1 11.2%, COc1ccc(S(=O)(=O)NC(C)C(=O)NCc2ccncc2)cc1Cl (stereo unspecified) -0.4%, Cc1cccc(-c2oc3ccc(-c4ccc5c(c4)OCO5)cc3c2C#Cc2cncn2C)c1 26.5%, COC(=O)C(C)C1Sc2ccccc2NC1=O (stereo unspecified) -0.86%, Cn1c(SCC(=O)c2ccc(F)cc2)nnc1-c1ccccn1 -0.55%, CCOc1ccc(C2c3[nH]c4ccccc4c3CCN2Cc2cccn2-c2ncccn2)cc1 (stereo unspecified) 26.3%, CCC1=C/C(=C\c2ccc3c(c2)OCO3)C(=O)S1 1.47%, CS(=O)(=O)N1CCCC(C(=O)N2CCOCC2)C1 (stereo unspecified) -4.42%, O=C(Nc1ncc2c(n1)-c1ccccc1OC2)c1ccc(Cl)cc1 37%, CCOC(=O)C1CCN(C(=O)C2CCCN(S(=O)(=O)c3ccc(OC)c(Cl)c3)C2)CC1 (stereo unspecified) 1.31%, O=C(COc1ccccc1F)Nc1nc(-c2ccccn2)cs1 12.4%, CCN(CC(=O)Nc1ccc2c(c1)OCO2)S(=O)(=O)c1ccccc1 28.8%, CCCCc1ccc(NS(=O)(=O)c2cccc(C(=O)N3CCCN(C)CC3)c2)cc1 -1.46%, Cc1ccnc(N2CCCC(C(=O)NC3CC3)C2)n1 (stereo unspecified) 1.42%, O=S(=O)(Nc1ccc(O)c2ccccc12)c1ccc(OC(F)(F)F)cc1 33.7%, C#CCNC(=O)C1=C[C@@H](c2ccccc2)[C@H](CCCO)[C@@H](OCC)O1 1.77%, CCc1ccccc1N(CC(=O)NCC1CCCO1)C(=O)CCC(=O)Nc1nccs1 (stereo unspecified) -2.18%, C/C(=N\Nc1ncc(Cl)cc1Cl)c1cccs1 1.11%, Cc1cc(C)cc(NC(=S)NCc2ccc(F)cc2)c1 4.28%, Cc1nn(-c2ccccc2)c(NC(=O)c2cccs2)c(-c2ccc(Cl)cc2)c1=O 0.87%, O=C1COc2ccc(C(=O)COC(=O)c3ccccc3Cl)cc2N1 -0.97%, Cc1cc(C(=O)NNC(=O)CCC2CCCCC2)c(C)o1 1.65%, O=C(NCCCn1ccnc1)c1ccccc1F 12.6%

activation, active:
S=c1[nH]nc(-c2cc(-c3ccccc3)n[nH]2)n1/N=C/c1c2ccccc2cc2ccccc12 63.2%, Brc1ccc(-c2noc(-c3ccccc3)n2)o1 122%, CCC(=O)/C(=C(/O)c1ccccc1)c1nc2ccccc2[nH]1 64.6%, C=CCn1cc(Cl)cc(C(=O)Nc2ccccc2)c1=O 50.9%, Cc1noc(C)c1/C=N/Nc1ccc2ccccc2n1 83.3%, O=C(Nc1ccc(OC(F)(F)F)cc1)c1ccc2c(c1)no[n+]2[O-] 93.6%, Fc1ccc(/C=N/Nc2nc(-c3cccnc3)nc3ccccc23)cc1 69.7%, CC(C(=O)N=Nc1c(O)n(C)c2ccc(Br)cc12)n1cnc2ccccc2c1=O (stereo unspecified) 80%, COc1ccc2nc(Nc3nc4cc5c(cc4s3)OCCO5)sc2c1 53.1%, Cc1cc(SCC(=O)NCCN2C(=O)CSC2=O)nc2ccccc12 55.3%, CCn1c(=N)n(CC(=O)c2cccc(OC)c2)c2ccccc21 50.3%, Cc1sc2ncnc(Sc3nc4ccccc4s3)c2c1C 47.2%
